# Test results reported in PubChem BioAssay (NCATS).
# Results filed as inconclusive are left out. Activity calls are given as the source filed them. Unless noted, calls come from the whole dose curve.
# Tests used:
# [1] = qHTS for Inhibitors of the Functional Ribonucleoprotein Complex (vRNP) of Lassa (LASV) Arenavirus: Viability assay - alamar blue signal for LASV Primary Screen (AID 1347083; calls by dose curve; tested in HEK293 reporter line; note: nearly all actives have a fitted effect of over 80% in size; note: potency is the fitted concentration of half-maximal effect)
# [2] = qHTS for Inhibitors of the Functional Ribonucleoprotein Complex (vRNP) of Lymphocytic Choriomeningitis Arenaviruses (LCMV): Viability assay - alamar blue signal for LCMV Primary Screen (AID 1347085; calls by dose curve; tested in HEK293 reporter line; note: nearly all actives have a fitted effect of over 80% in size; note: potency is the fitted concentration of half-maximal effect)
# [3] = target: Nucleoprotein (Lymphocytic choriomeningitis virus (strain Armstrong)) (UniProt P09992); assay: qHTS for Inhibitors of the Functional Ribonucleoprotein Complex (vRNP) of Lymphocytic Choriomeningitis Arenaviruses (LCMV): LCMV Primary Screen - GLuc reporter signal (AID 1347086); note: nearly all actives have a fitted effect of over 70% in size; note: potency is the fitted concentration of half-maximal effect; for activity change, negative = inhibition: % is set by controls: 0 for no effect and ±100 for the full control effect
# Chain of Nucleoprotein (Lymphocytic choriomeningitis virus (strain Armstrong)) (P09992 whole entry, looked up): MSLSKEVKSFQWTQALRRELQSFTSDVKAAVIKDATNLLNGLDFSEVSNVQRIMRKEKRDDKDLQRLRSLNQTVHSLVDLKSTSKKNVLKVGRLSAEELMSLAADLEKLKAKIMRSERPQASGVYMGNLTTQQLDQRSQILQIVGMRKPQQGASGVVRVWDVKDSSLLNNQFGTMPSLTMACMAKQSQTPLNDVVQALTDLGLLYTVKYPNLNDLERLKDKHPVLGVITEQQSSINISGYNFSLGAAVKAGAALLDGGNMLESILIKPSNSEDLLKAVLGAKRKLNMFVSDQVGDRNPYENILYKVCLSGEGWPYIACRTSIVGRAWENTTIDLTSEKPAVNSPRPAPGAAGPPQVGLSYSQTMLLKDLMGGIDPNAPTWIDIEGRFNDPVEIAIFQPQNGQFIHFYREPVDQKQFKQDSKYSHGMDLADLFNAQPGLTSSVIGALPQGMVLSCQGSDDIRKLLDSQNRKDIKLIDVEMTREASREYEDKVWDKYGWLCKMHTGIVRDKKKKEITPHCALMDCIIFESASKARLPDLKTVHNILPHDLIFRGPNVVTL
# [4] = Confirmatory qHTS to identify inhibitors of SARS-CoV-2 cell entry (AID 1645844); note: potency is the fitted concentration of half-maximal effect; nearly all actives have a fitted effect of over 45% in size
# How it was run: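 Using stable human ACE2 Expi293F cells, compounds preincubated 1 hr before spike pseudoparticle infection; luciferase signal after 48 hr at 37C, 5% CO2, normalised to spike PP and no-fusion-protein PP wells.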
# [5] = Cytotoxicity counterscreen for inhibitors of SARS-CoV-2 cell entry (AID 1645845); note: % is set by controls: 0 for no effect and ±100 for the full control effect; nearly all actives have a fitted effect of over 50% in size
# How it was run: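 After a 15 min room-temperature ATPLite 1step step, luminescence reflected ATP remaining in HEK293-ACE2 cells exposed to compound for 1 h plus 48 h at 37 C, with percent activity set by cell and no-cell controls.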
# [6] = Primary qHTS to identify inhibitors of SARS-CoV-2 cell entry (AID 1645846); conditions: activity change, negative = inhibition: at 57.1 µM (top of the series) unless noted; note: nearly all actives have a fitted effect of over 45% in size
# How it was run: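 HEK293 cells stably expressing human ACE2, pre-treated 1 h with compound, then infected with MLV particles pseudotyped with Wuhan-Hu-1 spike (C-terminal 19-aa truncation). Luciferase luminescence after 48 h at 37 °C, normalised to spike PP and bald PP.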
# [7] = target: Cytochrome P450 3A4 (Homo sapiens) (UniProt P08684); assay: qHTS Assay for Inhibitors and Substrates of Cytochrome P450 3A4 (AID 884; active = well fitted curve in the direction sought with a large enough effect; an effect the other way counts as inactive or inconclusive; note: potency is the fitted concentration of half-maximal effect; nearly all actives have a fitted effect of over 50% in size)
# Chain of Cytochrome P450 3A4 (Homo sapiens) (P08684 whole entry, looked up): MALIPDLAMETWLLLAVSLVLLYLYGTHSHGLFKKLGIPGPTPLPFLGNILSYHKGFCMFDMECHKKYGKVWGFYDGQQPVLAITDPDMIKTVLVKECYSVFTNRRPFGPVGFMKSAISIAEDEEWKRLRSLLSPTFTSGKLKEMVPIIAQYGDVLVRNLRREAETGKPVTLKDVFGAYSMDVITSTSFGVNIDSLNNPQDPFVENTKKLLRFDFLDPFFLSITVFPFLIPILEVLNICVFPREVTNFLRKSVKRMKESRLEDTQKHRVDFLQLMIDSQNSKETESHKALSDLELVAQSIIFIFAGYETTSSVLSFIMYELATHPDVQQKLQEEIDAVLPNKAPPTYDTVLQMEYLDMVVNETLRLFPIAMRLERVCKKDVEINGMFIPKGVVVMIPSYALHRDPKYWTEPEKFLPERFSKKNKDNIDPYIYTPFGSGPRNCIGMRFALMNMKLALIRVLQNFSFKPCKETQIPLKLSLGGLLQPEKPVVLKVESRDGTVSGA
# How it was run: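 Luminescent readout of luciferin produced by CYP3A4 (20 nM) dealkylation of Luciferin-PPXE, 25 uM (its KM). NADPH-driven reaction ran 60 min at RT after 10 min compound preincubation; data scaled to 57 uM ketoconazole as 100% inhibition.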
# [8] = Confirmation and Secondary Assay for Modulators of Hemoglobin Beta Chain Splicing at IVS2 654 locus (AID 910; active = well fitted curve in the direction sought with a large enough effect; an effect the other way counts as inactive or inconclusive;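 note: per-well total GFP intensity by laser scanning cytometry after 2-day treatment; potency is the fitted concentration of half-maximal effect; potency of activators that raise GFP signal by restoring correct splicing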)
# How it was run: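 HeLa cells stably carrying EGFP interrupted by mutant beta-globin IVS2-654 intron (CMV-driven) were treated with compound for 2 days at 37C; corrected splicing was scored as total peak GFP intensity per well (488 nm excitation, 500-520 nm emission).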
smiles,measurement,setting,value
Cn1cc(-c2cnn3c(N)c(Br)c([C@H]4CCCNC4)nc23)cn1,Potency,[1],1.22 µM (active)
same,Potency,[2],1.53 µM (active)
same,Potency,[3],2.73 µM (active)
CN[C@H]1CCc2cc(OC)c(OC)c(OC)c2-c2ccc(OC)c(=O)cc21,Potency,[1],inactive
same,Potency,[2],0.0054 µM (active)
same,Potency,[3],0.0172 µM (active)
same,Potency,[4],38.3 nM (active)
same,Potency,[5],inactive
same,"activity change, negative = inhibition",[6],-76.7%
CC(=O)ON=C1C(c2c(O)[nH]c3cc(Br)ccc23)=Nc2ccccc21,Potency,[1],1.93 µM (active)
same,Potency,[2],inactive
same,Potency,[3],inactive
Cn1cc(C=CC(=O)c2cccc(F)c2)cc1C=CC(=O)NO,Potency,[1],17.2 µM (active)
same,Potency,[2],17.2 µM (active)
same,Potency,[3],13.7 µM (active)
CC[C@@]1(O)C(=O)OCc2c1cc1n(c2=O)Cc2cc3cc(O)ccc3nc2-1,Potency,[7],12.6 µM (active)
same,Potency,[8],12.6 µM (active)
same,Potency,[1],0.685 µM (active)
same,Potency,[2],0.968 µM (active)
same,Potency,[3],1.37 µM (active)
same,"activity change, negative = inhibition",[6],-96.4%
COCCOC(=O)C1=C(C)NC2=C(C(=O)CC(c3ccccc3OC)C2)C1c1cccc(O)c1 (stereo not drawn),Potency,[1],17.2 µM (active)
same,Potency,[2],10.9 µM (active)
same,Potency,[3],15.3 µM (active)
same,Potency,[5],inactive
CO[C@H]1C[C@@H]2CC[C@@H](C)[C@@](O)(O2)C(=O)C(=O)N2CCCC[C@@H]2C(=O)O[C@H]([C@H](C)C[C@@H]2CC[C@H](OC(=O)C(C)(CO)CO)[C@H](OC)C2)CC(=O)[C@H](C)C=C(C)[C@@H](O)[C@@H](OC)C(=O)[C@H](C)C[C@H](C)C=CC=CC=C1C,Potency,[1],0.0122 µM (active)
same,Potency,[2],0.0273 µM (active)
same,Potency,[3],0.0153 µM (active)
COc1cc2cc(c1Cl)N(C)C(=O)CC(OC(=O)C(C)N(C)C(C)=O)C1(C)OC1C(C)C1CC(O)(NC(=O)O1)C(OC)C=CC=C(C)C2 (stereo not drawn),Potency,[1],inactive
same,Potency,[2],inactive
same,Potency,[3],inactive
CCC[C@H](Nc1nc(-c2ccc(NC(=O)NCC)c(OC)c2)ncc1C)c1cccnc1,Potency,[1],0.0385 µM (active)
same,Potency,[2],0.0485 µM (active)
same,Potency,[3],0.109 µM (active)
same,"activity change, negative = inhibition",[6],-93.9%
CC(O)(C#Cc1ccc2c(c1)N(c1nc(N)ncc1Cl)CC2)c1nccs1 (stereo not drawn),Potency,[1],21.7 µM (active)
same,Potency,[2],17.2 µM (active)
same,Potency,[3],inactive
COc1cc(-c2nn(C3CCC(N4CCN(C(C)=O)CC4)CC3)c3ncnc(N)c23)ccc1NC(=O)c1cc2ccccc2n1C (stereo not drawn),Potency,[1],0.863 µM (active)
same,Potency,[2],0.968 µM (active)
same,Potency,[3],0.685 µM (active)
same,Potency,[5],inactive
C#C[C@]1(O)CC[C@@H]2[C@@H]3CCc4cc(O)ccc4[C@H]3CC[C@@]21C,Potency,[1],6.85 µM (active)
same,Potency,[2],3.06 µM (active)
same,Potency,[3],2.17 µM (active)
CCOC(=O)N1CCN([N+]([O-])=NOc2ccc([N+](=O)[O-])cc2C#N)CC1,Potency,[1],10.9 µM (active)
same,Potency,[2],inactive
same,Potency,[3],inactive
